Inconclusive results are not listed. Unmarked numbers belong to inactive results. Activity calls are given as the source filed them. The call rests on the fitted dose curve; in most records, active means well fitted activation curve with a large enough effect in the signal ratio, with a control signal flat (not every such curve was filed as active); inconclusive means small, poorly fitted or top-dose-only effect, or effect the other way, or a change in a side signal; inactive means flat fitted curve, though single readings scatter; the % refers to the signal ratio.
Assay: qHTS Assay for Identification of Small Molecule Agonists for Hypoxia Response Element Signaling Pathway (AID 914); on activation: % of control where 0% means no effect
Conditions: ME-180 (cervical carcinoma) HRE-bla reporter, beta-lactamase ratio, CoCl2, 17 h; activation: active compounds read high
Description: NIH Molecular Libraries Screening Centers Network [MLSCN]
NIH Chemical Genomics Center [NCGC]
Hypoxia-inducible factor-1 (HIF-1) is the major hypoxia-regulated transcription factor that controls cellular responses to low oxygen concentration. HIF-1 is composed of two subunits: hypoxia responsive HIF-1 alpha and constitutively expressed HIF-1 beta, which is also known as aryl hydrocarbon receptor nuclear translocator. During hypoxic conditions, HIF-1 alpha heterodimerizes with HIF-1 beta and translocates into the nucleus where the HIF-1 complex binds to the hypoxia-response element (HRE) and activates expression of target genes such as VEGF (vascular endothelial growth factor). HIF-1 alpha protein levels are elevated in many solid tumors, including those of the cervix and brain. Within tumors, cells that are the greatest distance from blood vessels and therefore the most hypoxic express the highest levels of HIF-1 alpha. Therapeutic blockade of the HIF-1 signaling pathway in cancer cells therefore provides an attractive strategy for development of anticancer drugs.
Using a beta-lactamase reporter-gene under control of the hypoxia response element, a cell-based assay [CellSensor(TM) HRE-bla ME-180 developed by Invitrogen Corp.] was used to measure hypoxia-induced signaling. Library compounds were measured for their ability to positively modulate the action of EC50 CoCl2 on reporter gene activity. Compounds were screened in a titration series in 1536-well format. Positive modulators were identified based on the AC50 values derived from the screening data.
NCGC Assay Protocol Summary:
2500 cells/5uL in Opti-MEM medium containing 0.5% dialyzed FBS, 0.1 mM NEAA, 1 mM sodium pyruvate and 10 mM HEPES was dispensed into 1536-well plates and cells were cultured at 37 degrees Celsius overnight. Next day 23 nL of compounds or DMSO were delivered to each well using a pin tool, and 1uL of EC50 level of CoCl2, or EC100 level of CoCl2, or assay medium was added. And then the plates were incubated at 37 degrees Celsius for 17 hours. 1 uL of CCF4-dye mixture was added to each well. After incubated at room temperature for 2.5 hours the plates were measured on an EnVision plate reader at Excitation 405nm, Emission1=460nm and Emission 2=530nm. The %Activity was determined from the ratio of 460nm/530nm.
Potency means the concentration at half of the fitted maximal effect.

| SMILES | activation | Potency |
| --- | --- | --- |
| CC1(C)CC(=O)C(C=Nc2ccc(Cl)cn2)=C(O)C1 | -14.7% | – |
| Cc1ccccc1C(=O)c1ccc2c(c1)n(C)c(=O)n2C | -17.8% | – |
| CCCCOC(=O)Nc1ccc(S(=O)(=O)Nc2nc(C)cc(C)n2)cc1 | -6.31% | – |
| Cn1cc(Br)cc2nc(C(F)(F)F)nc1-2 | 2.94% | – |
| CCOc1cccc(N2C(=O)CC(N(CCc3ccc(OC)c(OC)c3)C(=O)CC)C2=O)c1 (stereo not given) | 11% | – |
| CCOC(=O)c1c(N)sc2c1CCC1C(=O)N(C3CCCCC3)C(=O)C21 (stereo not given) | -6.89% | – |
| COc1ccc(-n2c(SCC(N)=O)nc3sc4c(c3c2=O)CCN(C)C4)cc1 | -0.0215% | – |
| O=C(O)C(Cc1c[nH]c2ccccc12)NS(=O)(=O)c1cccc2nsnc12 (stereo not given) | -7.91% | – |
| CCOC(=O)C(C(=O)OCC)N(C#N)c1nc(SC)nc(N(C)C)n1 | -11.1% | – |
| O=C(O)C1CC=CCC1C(=O)N1CCN(c2nc(-c3ccccc3)c3ccccc3n2)CC1 (stereo not given) | – | 3.98 µM (active) |
| COc1ccc(C(=O)OC(C)CN2CCN(C)CC2)cc1OC (stereo not given) | 7.74% | – |
| O=C(O)CCCC(=O)Nc1ccn(-c2ccccc2)n1 | 6.56% | – |
| CCC(C(=O)Nc1ncn[nH]1)(C(F)(F)F)C(F)(F)F | -10.1% | – |
| CC(C)Oc1ccc(/C(O)=C2/C(=O)C(=O)N(CCN(C)C)C2c2ccco2)cc1 (stereo not given) | -2.15% | – |
| COc1ccc(C2C(C#N)=C(N)Oc3n[nH]c(C)c32)cc1CSc1ccccn1 (stereo not given) | -21.4% | – |
| CC(C)NC(=O)N1CCOCCOCCN(C(=O)NC(C)C)CCOCCOCC1 | 3.05% | – |
| C=CC(O)Cc1c(C)n[nH]c1C (stereo not given) | 4.5% | – |
| COC(=O)c1ccc(=O)n(Cc2ccc3c(c2)OCO3)c1 | 26.1% | – |
| C=CCn1c(=S)[nH]c2nc3c(cc2c1=O)COC(C)(C)C3 | -5.87% | – |
| COc1cc(C2C3C(=O)N(c4ccc(F)cc4)C(=O)C3ON2c2ccccc2)ccc1O (stereo not given) | -4.56% | – |

| SMILES | activation | Potency |
| --- | --- | --- |
| CCC1(C)Cc2c(sc3c2c(=O)n(C)c2nnc(SCc4ccc5c(c4)OCO5)n32)CO1 (stereo not given) | -18.9% | – |
| Cn1c(=O)c2c(nc(Oc3ccc4c(c3)OCO4)n2Cc2ccc(F)cc2)n(C)c1=O | -23.2% | – |
| COc1cc(NC2=CC(=O)CC(C)(C)C2)cc(OC)c1OC | -12.9% | – |
| COc1ccc(-n2c(=O)c(CCc3ccccc3)nc3cnc(N4CCNCC4)nc32)cc1 | – | 3.16 µM (active) |
| CCOc1ccc(/C(O)=C2/C(=O)C(=O)N(CCN(CC)CC)C2c2ccco2)cc1 (stereo not given) | -14.8% | – |
| O=C(O)CCN(CCC(=O)O)c1nnc(SCc2ccccc2)s1 | 24.5% | – |
| COc1ccc2c(C)nc(Nc3nc(C)cc(C)n3)nc2c1 | -6.59% | – |
| COC(=O)C1=C(N)Oc2cc(C)[nH]c(=O)c2C1c1ccncc1 (stereo not given) | 2.44% | – |
| CCOC(=O)C(c1ccccc1)N1CCN(c2ccc(OC)cc2)CC1 (stereo not given) | -13.4% | – |
| CC1=CC(c2ccccc2)n2nc(N3C(=O)C4CC=CCC4C3=O)nc2N1 (stereo not given) | 6.95% | – |
| COCCNC(=O)c1c(N)n(/N=C/c2cccs2)c2nc3ccccc3nc12 | – | 10 µM (active) |
| COc1ccc2c(c1)CN([C@H](C)[C@@H]1CC[C@@H]3[C@H]4CC[C@H]5C[C@@H](O)CC[C@@]5(C)[C@H]4CC[C@]31C)CO2 | 15.9% | – |
| O=C(NCc1cccnc1)c1ccc(=O)oc1 | 10.6% | – |
| CCc1cc(=O)oc2c(CN3CCCC3)c(O)c(Cl)cc12 | – | 7.94 µM (active) |
| CCOC(=O)c1c(CNCCN(CC)CC)n(C)c2cc(Br)c(OC)cc12 | -9.75% | – |
| CCCCOc1ccc(C(=O)Nc2ccc(N3CCN(C(C)=O)CC3)cc2)cc1 | – | 2.51 µM (active) |
| Cc1ccc(S(=O)(=O)c2cc3c(=O)n4ccccc4nc3n(C)c2=N)cc1 | – | 7.94 µM (active) |
| CC(C)OCCCn1c(=N)c(C(N)=S)cc2c(=O)n3ccccc3nc21 | 13.6% | – |
| O=C(CSc1nnc(-c2ccco2)c(-c2ccco2)n1)Nc1ccccc1 | -14.8% | – |
| O=C(NC1CCCCC1)Nn1c(-c2ccccc2)nc2ccccc2c1=O | 1.48% | – |
